Only some compounds are listed: those with a hit (about 3.4% of all), similar ones and a draw of the others.
ANO1 block: TMEM16A chloride channel inhibitors, primary screen, cell-based, HTS. Anoctamin-1 (Mus musculus), Q8BHY3. normalized B-score (activity score, 25-100; higher = stronger inhibition) at 10 µM. 310,000 compounds, 1.2% hits. HEK293 TMEM16A/YFP iodide influx fluorescence, ionomycin;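 active means ratio plate-corrected score three or more library SD toward inhibition, starting fluorescence score within five deviations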;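 further: score derived from kinetic fluorescence span divided by baseline fluorescence per well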
MEKK2 WT-MEK5: modulators of MEK5 binding to wildtype MEKK2, primary screen, biochemical, multiplex bead flow cytometry, Alexa488-MEK5; Mitogen-activated protein kinase kinase kinase 2 (Homo sapiens), Q9Y2U5; Alexa488-MEK5 binding to MEKK2 WT; actives lie on both sides; binding response (% of control), % at 10 µM; 290,000 compounds, 1.1% hits; in the data active means binding response below about 67% or above about 130%
MEKK3 PB1 HTS: modulators of MEKK3-MEK5 PB1 binding, primary screen, biochemical, wildtype MEKK3, multiplex bead flow cytometry, Alexa488-MEK5; Mitogen-activated protein kinase kinase kinase 3 (Homo sapiens), Q99759; bead-based flow cytometry, Alexa488-MEK5 binding to MEKK3; actives lie on both sides; 0 = blocked by unlabeled MEK5, 100 = vehicle; binding response (% of control), % at 10 µM; 290,000 compounds, 1.4% hits; AID 1529, 2009;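 active means binding response more than 3 SD above or below the average of its plate-row segment, actives on both sides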;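 further: Alexa488 bead fluorescence after subtracting the streptavidin-only scavenger bead signal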
NTR1 agonist: agonists of human NTR1, primary screen, imaging, U2OS cells, beta-arrestin-GFP, high content | 330,000 compounds, 0.17% hits | AID 493036, 2011 | NTR1-U2OS beta-arrestin-GFP spot imaging, agonist mode | activation, % at 20 µM;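 active means activation at or above 40% of the spot to cytoplasm intensity ratio, with at least 20 cells analyzed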;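 further: 0% = DMSO without peptide and 100% = 100 nM NTR1 peptide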
MEKK2 mut-MEK5: MEK5 binding signal on mutant MEKK2 PB1, primary screen, biochemical, multiplex bead flow cytometry, Alexa488-MEK5 | Alexa488-MEK5 binding to MEKK2 mutant | percent response, % at 10 µM | 290,000 compounds, 0.35% hits; in the data active means percent response above about 24%, passing the limit was not always enough
ANO1 activ: TMEM16A chloride channel activators or potentiators, primary screen, cell-based, HTS | HEK293 TMEM16A/YFP-H148Q/I152L, iodide quench fluorescence; active compounds read low | B-score at 10 µM | 340,000 compounds, 0.3% hits;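 active means fluorescence-ratio B-score plate-corrected deviation score at least 3 library SD below zero, with starting fluorescence score within 5 deviations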;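 further: channel opened by trigger with iodide after compound preincubation; score built on the fluorescence ratio of max minus min over baseline; more negative score means more quench and so TMEM16A activation or potentiation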
NTR1 ag conf: NTR1 agonists, single-dose retest, confirmation, imaging, U2OS cells, beta-arrestin-GFP, single concentration. shares compounds with NTR1 agonist. NTR1-U2OS beta-arrestin-GFP translocation imaging. activation, % at 20 µM. 480 compounds, 38% hits. AID 504550, 2011;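 active means mean activation at 20 µM of at least 40%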;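 further: 0% = DMSO without peptide and 100% = 100 nM NTR1 peptide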
TMEM16A reconf: TMEM16A chloride channel inhibitors, confirmation, cell-based, re-confirmation; 2,300 compounds, 39% hits; shares compounds with ANO1 block; inhibition, % at 10 µM; HEK293 TMEM16A/YFP-H148Q, iodide quench fluorescence; ionomycin added to raise cell calcium; AID 652189, 2013;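 active means mean duplicate percent inhibition, scaled so buffer wells are 0 and the reference blocker 100, over three buffer SD above buffer mean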
TMEM16A Ca cntr: calcium mobilization in TMEM16A/YFP HEK293 cells, confirmation, counter-screen for TMEM16A inhibitor project; shares compounds with ANO1 block; Fluo4 calcium mobilization; calcium response (% of ionomycin), % at 10 µM; 2,300 compounds, 2% hits;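 active means duplicate-averaged calcium signal over 20% of the ionomycin maximum, relative to buffer baseline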;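 further: each well's signal is peak minus trough fluorescence divided by its pre-addition baseline; 0% = buffer wells and 100% = ionomycin wells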
Parental YFP cnt: iodide YFP quench changes in parental YFP-HEK293, counter-screen for TMEM16A inhibitor project, cell-based. shares compounds with ANO1 block. ionomycin. YFP ratio F(max-min)/F0 at 10 µM. 2,300 tested, under 10 active. AID 652233, 2013;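 active means yellow fluorescent protein signal ratio exceeding the buffer control mean by over 5 SD of those controls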;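 further: ratio is mean of duplicate wells from kinetic YFP trace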
ClC-1 rat inh: ClC-1 chloride channel inhibition, selectivity assay for TMEM16A inhibitor project, cell-based, voltage-dependent ClC-1. CHO ClC-1-YFP, iodide influx fluorescence quench; iodide control reads 0, buffer control 100. ratio percent, % at 10 µM. 2,300 tested, under 10 active. shares compounds with ANO1 block;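 active means duplicate-mean ratio percent above the mean of iodide-only control wells, which defines zero, plus 5 of their SD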;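 further: higher percent means stronger block of ClC-1 iodide influx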
Target sequence (P35524 whole entry, looked up): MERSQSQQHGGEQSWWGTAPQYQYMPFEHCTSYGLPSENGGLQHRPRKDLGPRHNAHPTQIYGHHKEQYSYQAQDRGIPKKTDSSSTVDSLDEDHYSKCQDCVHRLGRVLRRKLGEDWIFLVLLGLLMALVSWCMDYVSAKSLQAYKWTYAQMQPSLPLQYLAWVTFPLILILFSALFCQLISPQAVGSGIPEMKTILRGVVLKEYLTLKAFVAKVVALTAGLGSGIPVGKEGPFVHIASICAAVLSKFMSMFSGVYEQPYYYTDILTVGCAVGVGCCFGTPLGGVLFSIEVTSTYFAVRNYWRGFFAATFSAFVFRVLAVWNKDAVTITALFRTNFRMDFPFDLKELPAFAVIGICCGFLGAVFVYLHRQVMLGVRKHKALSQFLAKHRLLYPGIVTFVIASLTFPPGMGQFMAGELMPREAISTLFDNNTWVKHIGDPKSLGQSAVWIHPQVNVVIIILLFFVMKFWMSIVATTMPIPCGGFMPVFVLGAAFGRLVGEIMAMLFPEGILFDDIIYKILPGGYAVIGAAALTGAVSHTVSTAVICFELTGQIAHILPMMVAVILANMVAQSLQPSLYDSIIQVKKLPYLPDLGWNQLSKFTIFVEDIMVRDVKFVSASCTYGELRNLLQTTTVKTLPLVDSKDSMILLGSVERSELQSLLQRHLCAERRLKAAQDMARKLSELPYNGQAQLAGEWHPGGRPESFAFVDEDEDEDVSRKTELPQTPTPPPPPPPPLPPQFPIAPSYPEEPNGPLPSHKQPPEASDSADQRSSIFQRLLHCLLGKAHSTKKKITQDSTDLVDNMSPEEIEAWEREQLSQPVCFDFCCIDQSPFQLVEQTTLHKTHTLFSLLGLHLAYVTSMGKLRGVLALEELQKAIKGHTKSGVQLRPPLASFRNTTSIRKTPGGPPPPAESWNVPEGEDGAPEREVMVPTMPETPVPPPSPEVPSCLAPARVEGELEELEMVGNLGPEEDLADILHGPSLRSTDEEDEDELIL
Starred values were filed as active, the others as inactive; i = inactive; . = no result shown.

SMILES	ANO1 block	MEKK2 WT-MEK5	MEKK3 PB1 HTS	NTR1 agonist	MEKK2 mut-MEK5	ANO1 activ	NTR1 ag conf	others
O=C1N(Cc2cccc(Cl)c2)C[C@@H]2C[C@@H](c3cccc4ncccc34)N3CCC[C@@]123	i	92.0	101.0	2.6	-9.0	i	.
NCCCC[C@H]1CNC(=O)C(=O)N1CCCCC1CCCCC1	i	107.0	98.0	-0.3	4.0	i	.
O=C(NCc1ccc(N2CCCC2=O)cc1)Nc1ccccc1	i	103.0	103.0	1.0	3.0	i	.
CCN1CCN(CCNC(=O)c2ccc(/C=C3\Sc4ccccc4N(Cc4ccccc4F)C3=O)cc2)CC1	i	121.0	103.0	37.4	2.0	i	.
CC(C)(C)OC(=O)NCc1ccc(CNC(=O)c2[nH]cnc2C(=O)NCC(=O)OCc2ccccc2)cc1	i	100.0	105.0	55.5*	-3.0	i	30.6
O=C(NCc1ccccc1)C12CC3CC(CC(C3)C1)C2	i	94.0	99.0	0.5	2.0	i	.
CNC(=O)c1ccccc1Sc1cccc2cccc(C(=O)O)c12	i	105.0	104.0	-1.4	7.0	i	.
O=S(=O)(c1ccccc1)N1CCN(C(=S)Nc2ccccc2)CC1	i	109.0	103.0	-1.1	4.0	i	.
COc1cc(/C=C2\C(=N)N3N=C(S(C)(=O)=O)SC3=NC2=O)ccc1OCCOc1ccc(C)cc1	25*	91.0	106.0	10.2	9.0	i	.	TMEM16A reconf=i;TMEM16A Ca cntr=i;Parental YFP cnt=-1.05;ClC-1 rat inh=-3.5
Cc1ccc(NC(=O)c2cc(N3C(=O)C=CC3=O)ccc2N2CCOCC2)cc1Cl	i	96.0	96.0	.	-1.0	i	.
CSc1nc2sc3c(c2c2nnnn12)CCCC3	100*	99.0	98.0	17.2	4.0	i	.	TMEM16A reconf=i;TMEM16A Ca cntr=i;Parental YFP cnt=-1.17;ClC-1 rat inh=-8.5
CCc1ccccc1NC(=S)NC1CC2CCC(C1)N2Cc1ccco1 (stereo unspecified)	i	104.0	106.0	-0.7	4.0	i	.
CN(C)c1ccccc1C(=O)N1CCCC(C(=O)c2ccc3ccccc3c2)C1 (stereo unspecified)	100*	100.0	100.0	8.8	0.0	i	.	TMEM16A reconf=i;TMEM16A Ca cntr=i;Parental YFP cnt=-1.23;ClC-1 rat inh=-8.0
FC(F)(F)c1ccc(N2CCOCC2)c(Nc2nc3ccccc3n3cnnc23)c1	i	103.0	101.0	44.6*	5.0	i	36.9
Oc1ccc(-c2[nH]ncc2-c2ccc(Cl)cc2)c(O)c1	25*	95.0	99.0	2.5	-1.0	i	.	TMEM16A reconf=i;TMEM16A Ca cntr=i;Parental YFP cnt=-1.39;ClC-1 rat inh=-3.0
CCOC(=O)c1sc(Nc2nc3c(OC)cccc3s2)nc1C	100*	93.0	99.0	54.6*	-2.0	i	26.1
COc1ccc(C(=O)/C=C2/C(=O)Nc3ccccc32)c(OC)c1	i	101.0	86.0	52.2*	-17.0	i	49.0*
CCOc1ccc(NC(=O)C2CCCN2C(=O)NC2CCCCC2)cc1 (stereo unspecified)	i	99.0	102.0	-1.3	1.0	i	.
O=[N+]([O-])c1ccccc1Nc1c2ccccc2nc2ccccc12	i	100.0	103.0	3.2	-2.0	i	.
COc1cccc(-c2nc(NC(C)C)c3ccccc3n2)c1O	i	98.0	84.0	63.5*	-1.0	i	-3.0
c1ccc(N2CCCCC2)c(Nc2nc3ccccc3n3cnnc23)c1	i	99.0	106.0	40.5*	4.0	i	33.0
COc1ccccc1CNC(=O)CSCc1cnn(-c2ccccc2)c1-n1cccc1	i	98.0	99.0	1.0	-3.0	i	.
C[C@H]1c2cccc(O)c2C(O)=C2C(=O)C3(O)C(O)=C(C(N)=O)C(=O)[C@@H](N(C)C)[C@@H]3[C@@H](O)[C@@H]21 (stereo partly specified)	i	.	.	-0.7	.	i	.
C[C@]12CCC(O)CC1CCC1C2CC[C@]2(C)C(c3cc(C(F)(F)F)n[nH]3)CCC12 (stereo partly specified)	i	87.0	98.0	73.5*	0.0	i	30.0
COc1ccc(-c2csc(NC(=S)NC(=O)c3ccco3)n2)cc1	i	87.0	93.0	-0.8	-15.0	i	.
COc1ccc(CNCC(O)COc2ccc(C(C)(C)c3ccccc3)cc2)cc1 (stereo unspecified)	25*	139.0	103.0	49.7*	20.0	i	6.3	TMEM16A reconf=26.0%*;TMEM16A Ca cntr=i;Parental YFP cnt=-1.3;ClC-1 rat inh=-13.5
O=C(Nc1cccc(S(=O)(=O)N2CCCCC2)c1)c1ccc2c(=O)n3c(nc2c1)CCCCC3	i	105.0	106.0	42.7*	-5.0	i	26.0
Cn1c(CNC(=O)CNC(=O)Cc2ccc(Cl)cc2)cc(=O)n(C)c1=O	i	95.0	94.0	0.5	-5.0	i	.
O=C(Nc1ccc2oc(-c3ccccc3F)nc2c1)c1ccc2c(c1)OCCO2	100*	101.0	107.0	45.9*	4.0	i	53.0*	TMEM16A reconf=17.0%*;TMEM16A Ca cntr=i;Parental YFP cnt=-1.04;ClC-1 rat inh=-14.0
COc1ccc(CCNC(=O)C(=O)NCc2cccs2)cc1OC	i	106.0	104.0	2.1	8.0	i	.

Screening data as filed in PubChem.
